Assay results reported in the supplement of paper PMC6555819.

Tests used:
Test in all cases: PBM binding z-score (relative to random genomic background probes); higher = stronger binding; sequences stand for … in GC…GCGATTGACAGCGTAGAATGAAGG
[1] = system: RARb homodimer (NR concentration 270 nM)
Outline: (§1)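 Antibodies against each partner of ligand-free nuclear receptor dimers (one per run) detected binding on custom Agilent 4×180K protein-binding microarrays after 1 h incubation. The double-stranded probes had 34-nt variable regions carrying direct-repeat seeds, single-nucleotide variants, half-site ablations and random human genomic background sequences. Binding z-scores, from regression-normalized fluorescence, use the random background probes as reference.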

[2] = system: RARg:RXRa (NR concentration 270 nM, RXRa partner concentration 90 nM)
Outline: as §1

[3] = system: RARg homodimer (NR concentration 270 nM)
Outline: as §1

[4] = system: RXRa DBDmut IVT, anti-RXR (DBD mutation: RXRa K156A/R161A, NR concentration 90 nM)
Outline: as §1

[5] = system: RXRa homodimer (NR concentration 180 nM)
Outline: as §1

[6] = system: THRa:RXRa (NR concentration 90 nM, RXRa partner concentration 90 nM)
Outline: as §1

[7] = system: THRa homodimer (NR concentration 90 nM)
Outline: as §1

[8] = system: VDR homodimer (NR concentration 270 nM)
Outline: as §1

Sequence: TCTTGTAGATCATCAGGTTAAGAAAGCTGGCCAA
- PBM binding z-score [1]: 0.398
- PBM binding z-score [2]: 0.0917
- PBM binding z-score [3]: -0.23
- PBM binding z-score [4]: 0.859
- PBM binding z-score [5]: 0.451
- PBM binding z-score [6]: 0.929
- PBM binding z-score [7]: 0.613
- PBM binding z-score [8]: 0.0246

Sequence: TATTGTAGATCAGCAGGTTAAGAAAGCTGGCCAA
- PBM binding z-score [1]: -0.28
- PBM binding z-score [2]: -0.0508
- PBM binding z-score [3]: 0.00581
- PBM binding z-score [4]: -1.23
- PBM binding z-score [5]: 0.171
- PBM binding z-score [6]: 0.0661
- PBM binding z-score [7]: -0.952
- PBM binding z-score [8]: -0.39

Sequence: CCGACTGGGGCAAGGATACCATAACGCACAGCCA
- PBM binding z-score [1]: 0.07
- PBM binding z-score [2]: 0.225
- PBM binding z-score [3]: 0.802
- PBM binding z-score [4]: -0.717
- PBM binding z-score [5]: 0.232
- PBM binding z-score [6]: -0.00683
- PBM binding z-score [7]: 0.154
- PBM binding z-score [8]: -0.376

Sequence: CCGACTGGGGTAAGGTTACCATAACGCACAGCCA
- PBM binding z-score [1]: 1.12
- PBM binding z-score [2]: 0.907
- PBM binding z-score [3]: 0.859
- PBM binding z-score [4]: -0.0386
- PBM binding z-score [5]: 1.55
- PBM binding z-score [6]: 2.36
- PBM binding z-score [7]: 1.47
- PBM binding z-score [8]: 0.414

Sequence: CGTCCAATGTCAAGGTCAGTGAAAGAGACTCGAA
- PBM binding z-score [1]: 3.45
- PBM binding z-score [2]: 3.38
- PBM binding z-score [3]: 4.06
- PBM binding z-score [4]: 1.1
- PBM binding z-score [5]: 2.22
- PBM binding z-score [6]: 2.91
- PBM binding z-score [7]: 2.18
- PBM binding z-score [8]: 1.57

Sequence: TCTTGTAGAGCAAGCAGGTTAAGAAAGCCTGAGT
- PBM binding z-score [1]: -0.297
- PBM binding z-score [2]: -0.441
- PBM binding z-score [3]: -0.538
- PBM binding z-score [4]: -0.187
- PBM binding z-score [5]: -0.0799
- PBM binding z-score [6]: -0.2
- PBM binding z-score [7]: -1.05
- PBM binding z-score [8]: -0.461

Sequence: CAAACTAGGTCAAGAAAGGTCAAAGTCGAATGAC
- PBM binding z-score [1]: 5.71
- PBM binding z-score [2]: 7.33
- PBM binding z-score [3]: 7.9
- PBM binding z-score [4]: 1.95
- PBM binding z-score [5]: 7.67
- PBM binding z-score [6]: 4.9
- PBM binding z-score [7]: 1.79
- PBM binding z-score [8]: 3.03

Sequence: GATACAGGGTCAAGGCCAGAGTTCGCGTATTGAT
- PBM binding z-score [1]: 4.11
- PBM binding z-score [2]: 5.64
- PBM binding z-score [3]: 5.19
- PBM binding z-score [4]: 2.9
- PBM binding z-score [5]: 6.18
- PBM binding z-score [6]: 3.64
- PBM binding z-score [7]: 1.21
- PBM binding z-score [8]: 4.76

Sequence: CAAACTAGGTCACCGGATGGTCAAAGTCCGCATG
- PBM binding z-score [1]: 4.02
- PBM binding z-score [2]: 5.82
- PBM binding z-score [3]: 5.58
- PBM binding z-score [4]: 1.74
- PBM binding z-score [5]: 4.05
- PBM binding z-score [6]: 3.57
- PBM binding z-score [7]: 1.85
- PBM binding z-score [8]: 1.1

Sequence: GCTGCTAGGTCAGGTTGGTCATCTAACGGGTACG
- PBM binding z-score [1]: 2.84
- PBM binding z-score [2]: 2.81
- PBM binding z-score [3]: 3.9
- PBM binding z-score [4]: 0.588
- PBM binding z-score [5]: 1.18
- PBM binding z-score [6]: 1.94
- PBM binding z-score [7]: 0.942
- PBM binding z-score [8]: 0.689

Sequence: ATACCAAGGTGATCGTGTGGTCGTTGATACTAAC
- PBM binding z-score [1]: 0.584
- PBM binding z-score [2]: 0.298
- PBM binding z-score [3]: 0.273
- PBM binding z-score [4]: 0.0966
- PBM binding z-score [5]: 0.296
- PBM binding z-score [6]: 0.959
- PBM binding z-score [7]: 0.536
- PBM binding z-score [8]: 0.0513

Sequence: CCAGCTAGGTCATGGTCAGCTAATCTACAGTATG
- PBM binding z-score [1]: 3.2
- PBM binding z-score [2]: 3.81
- PBM binding z-score [3]: 4.16
- PBM binding z-score [4]: 1.61
- PBM binding z-score [5]: 2.86
- PBM binding z-score [6]: 2.8
- PBM binding z-score [7]: 1.25
- PBM binding z-score [8]: 0.247

Sequence: CGAACCAGGTCAAGGACAGTGAATCTCCGCACGC
- PBM binding z-score [1]: 3.09
- PBM binding z-score [2]: 3.99
- PBM binding z-score [3]: 4.33
- PBM binding z-score [4]: 2.23
- PBM binding z-score [5]: 3.47
- PBM binding z-score [6]: 3.82
- PBM binding z-score [7]: 2.79
- PBM binding z-score [8]: 1.05

Sequence: GCTGCTAGGTCAAGTGATGGTCAGCTAAAGCTCG
- PBM binding z-score [1]: 3.68
- PBM binding z-score [2]: 4.85
- PBM binding z-score [3]: 5.33
- PBM binding z-score [4]: 1.6
- PBM binding z-score [5]: 2.93
- PBM binding z-score [6]: 2.85
- PBM binding z-score [7]: 0.545
- PBM binding z-score [8]: -0.211

Sequence: ACTCGGAGGCCAAAGGTCAGAGCTACGCCAGTGA
- PBM binding z-score [1]: 4.54
- PBM binding z-score [2]: 6.25
- PBM binding z-score [3]: 4.8
- PBM binding z-score [4]: 0.776
- PBM binding z-score [5]: 6.62
- PBM binding z-score [6]: 3.06
- PBM binding z-score [7]: -0.031
- PBM binding z-score [8]: 0.616

Sequence: CCATACGGGTCACGAGGTTATAGCACGACGAGCG
- PBM binding z-score [1]: 3.99
- PBM binding z-score [2]: 6.02
- PBM binding z-score [3]: 5.35
- PBM binding z-score [4]: 1.27
- PBM binding z-score [5]: 7.38
- PBM binding z-score [6]: 3.55
- PBM binding z-score [7]: 1.09
- PBM binding z-score [8]: 2.45

Sequence: ATATGTAGGTTATCGCGTCATTCAGTTTGCGCAT
- PBM binding z-score [1]: 0.515
- PBM binding z-score [2]: 0.647
- PBM binding z-score [3]: 0.634
- PBM binding z-score [4]: 0.806
- PBM binding z-score [5]: 1.03
- PBM binding z-score [6]: 0.388
- PBM binding z-score [7]: 0.235
- PBM binding z-score [8]: 0.254

Sequence: GGTGCTAGGTCAGGTTGGTCAGCTAACGGGTACG
- PBM binding z-score [1]: 3.2
- PBM binding z-score [2]: 2.9
- PBM binding z-score [3]: 4.21
- PBM binding z-score [4]: 0.112
- PBM binding z-score [5]: 1.38
- PBM binding z-score [6]: 1.94
- PBM binding z-score [7]: 1.19
- PBM binding z-score [8]: 0.971

Sequence: AGAATGAGGTTATACGTTGATCAGGGAAGAAAGT
- PBM binding z-score [1]: 0.786
- PBM binding z-score [2]: 1.49
- PBM binding z-score [3]: 0.994
- PBM binding z-score [4]: 1.71
- PBM binding z-score [5]: 2.12
- PBM binding z-score [6]: 2.2
- PBM binding z-score [7]: 0.901
- PBM binding z-score [8]: 1.5

Sequence: TCTTGTAGATCAATAGAGGATAAGAAAGTGCGCT
- PBM binding z-score [1]: -0.566
- PBM binding z-score [2]: 0.208
- PBM binding z-score [3]: 0.365
- PBM binding z-score [4]: 0.919
- PBM binding z-score [5]: 0.16
- PBM binding z-score [6]: 1.5
- PBM binding z-score [7]: -0.588
- PBM binding z-score [8]: 0.0606

Sequence: CCGACTGTGGCATAAGGTTACCATAAGCCAGCCC
- PBM binding z-score [1]: 1.24
- PBM binding z-score [2]: 0.6
- PBM binding z-score [3]: 0.353
- PBM binding z-score [4]: 0.486
- PBM binding z-score [5]: 0.923
- PBM binding z-score [6]: 2.37
- PBM binding z-score [7]: 1.7
- PBM binding z-score [8]: -0.189

Sequence: CCTATTAGTTGACCATTAGGGCAACCGAAGCTCG
- PBM binding z-score [1]: 1.68
- PBM binding z-score [2]: 0.667
- PBM binding z-score [3]: 0.891
- PBM binding z-score [4]: 0.456
- PBM binding z-score [5]: 0.374
- PBM binding z-score [6]: 0.945
- PBM binding z-score [7]: 0.78
- PBM binding z-score [8]: 0.844

Sequence: AGAATGAGGTTACGAAAGATCAGGGAAACGCTTG
- PBM binding z-score [1]: 0.671
- PBM binding z-score [2]: 2.26
- PBM binding z-score [3]: 1.68
- PBM binding z-score [4]: 1.11
- PBM binding z-score [5]: 2.73
- PBM binding z-score [6]: 2.89
- PBM binding z-score [7]: 0.487
- PBM binding z-score [8]: 0.194

Sequence: TCAAATAGGTAATACAGGTGAAAGTCGGCATCTA
- PBM binding z-score [1]: 0.557
- PBM binding z-score [2]: 0.633
- PBM binding z-score [3]: 0.49
- PBM binding z-score [4]: 1.74
- PBM binding z-score [5]: 1.14
- PBM binding z-score [6]: 0.877
- PBM binding z-score [7]: -0.0126
- PBM binding z-score [8]: 0.0898

Sequence: AGAACGAGGGCACGCTGAGTTGAGAGCAGAGTAG
- PBM binding z-score [1]: 1.24
- PBM binding z-score [2]: 2.01
- PBM binding z-score [3]: 2.05
- PBM binding z-score [4]: 1.81
- PBM binding z-score [5]: 1.57
- PBM binding z-score [6]: 1.95
- PBM binding z-score [7]: -0.054
- PBM binding z-score [8]: 1.29

Sequence: TCTAGTTGGTCAAACGTCACACACTCGAAATGCG
- PBM binding z-score [1]: 0.78
- PBM binding z-score [2]: 0.926
- PBM binding z-score [3]: 0.831
- PBM binding z-score [4]: 1.2
- PBM binding z-score [5]: 1.04
- PBM binding z-score [6]: 0.288
- PBM binding z-score [7]: 0.167
- PBM binding z-score [8]: 0.2
